28 compounds from PubChem BioAssay (Tox21) can be followed below.

Molecules are shown by their SMILES. Values joined by “and” are separate entries in the source; they are usually repeats but may differ in a detail not shown here. Equal entries are not always repeated. Inconclusive results are not listed. Some structures have more than one record in an assay (separate samples or runs), and their calls can disagree. Active and inactive are the calls of the source. Unless noted, calls come from the whole dose curve.

Assay [1] is described as follows: qHTS assay to identify small molecule agonists of the sonic hedgehog signaling (Shh) pathway (AID 1259368).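 Note: NIH/3T3-derived 3T3Gli1-Luc cells carrying a stable Gli1-driven firefly luciferase reporter; series mostly up to about 92 µM; nearly all actives have a fitted effect of over 15% in size.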 In outline:
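Quantitative high-throughput format using a Gli1-driven firefly luciferase reporter line derived from NIH/3T3 cells. After a 24 hr compound treatment at 37 C and 5% CO2, luminescence reported Gli1 response element activity.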
In general terms: qHTS replaces the single test concentration by a dilution series.

The nature of assay [2]: qHTS assay to identify small molecule antagonists of the sonic hedgehog signaling (Shh) pathway (AID 1259369). Note: nearly all actives have a fitted effect of over 45% in size. Note: potency is the fitted concentration of half-maximal effect. The method in brief:
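Stable Gli1-Luc reporter NIH/3T3 clone; quantitative HTS in stimulated mode with conditioned medium. Luminescence measured after 24hr compound treatment at 37 C.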

The target of assay [3] is Estrogen receptor beta (Homo sapiens) (UniProt Q92731). Briefly: qHTS assay to identify small molecule agonists of the estrogen receptor beta (ER-beta) signaling pathway (AID 1259377; active = well fitted activation curve with a large enough effect in the signal ratio in the repeat runs, not every such curve was filed as active; the % refers to the signal ratio). The method in brief: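 HEK293T ER-beta-UAS-bla; 2% charcoal-stripped FBS; cells pre-incubated 6 hr, compound 16 hr, 37C/5% CO2; LiveBLAzer B/G FRET substrate 2 h RT; fluorescence intensity read.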
Sequence of Estrogen receptor beta (Homo sapiens) (Q92731 whole entry, looked up): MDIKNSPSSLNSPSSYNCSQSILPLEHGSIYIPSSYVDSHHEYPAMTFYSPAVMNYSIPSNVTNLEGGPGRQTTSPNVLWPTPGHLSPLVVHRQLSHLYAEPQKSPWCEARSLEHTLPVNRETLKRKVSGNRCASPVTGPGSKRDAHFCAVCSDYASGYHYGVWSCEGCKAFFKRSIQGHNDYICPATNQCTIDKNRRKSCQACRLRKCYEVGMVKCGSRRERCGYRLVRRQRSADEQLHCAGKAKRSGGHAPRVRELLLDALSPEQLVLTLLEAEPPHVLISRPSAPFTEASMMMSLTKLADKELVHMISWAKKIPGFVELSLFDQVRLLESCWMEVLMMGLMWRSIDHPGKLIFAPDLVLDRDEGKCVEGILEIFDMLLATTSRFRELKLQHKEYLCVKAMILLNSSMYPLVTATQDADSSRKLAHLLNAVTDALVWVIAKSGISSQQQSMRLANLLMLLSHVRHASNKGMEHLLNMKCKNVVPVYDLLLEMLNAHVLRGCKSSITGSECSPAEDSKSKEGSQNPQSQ

Assay [4] has the same target. Briefly: qHTS assay to identify small molecule antagonists of the estrogen receptor beta (ER-beta) signaling pathway (AID 1259378; active = well fitted inhibition curve with a large enough effect in the signal ratio in the repeat runs, not every such curve was filed as active; the % refers to the signal ratio). In outline: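 ER-beta-UAS-bla HEK293T cells in 2% charcoal-stripped FBS medium treated with compound plus 1nM final 17-beta-estradiol for 16 hr at 37C. Beta-lactamase reporter read by FRET substrate fluorescence after 2 hours at room temperature.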

Assay [5] can be described thus: qHTS assay to identify small molecule agonists of the androgen receptor (AR) signaling pathway in the presence of an antagonist - cell viability counter screen (AID 1259379; active = well fitted curve in the direction sought with a large enough effect in the repeat runs; an effect the other way counts as inactive or inconclusive;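 note: MDA-kb2 human breast cancer cells carrying an MMTV luciferase reporter; series mostly up to about 92 µM; nearly all actives have a fitted effect of over 25% in size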). The method in brief:
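Nilutamide-containing (3.0uM final) MDA-kb2 cultures, 3,000 cells/well, were treated with compounds across 15 concentrations. After 16 hr at 37C with no CO2, cell viability was determined by CellTiter-Fluor fluorescence in the luciferase assay wells.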

Assay [6] can be described thus: qHTS assay to identify small molecule agonists of the estrogen receptor beta (ER-beta) signaling pathway - cell viability counter screen (AID 1259380; active = well fitted curve in the direction sought with a large enough effect in the repeat runs; an effect the other way counts as inactive or inconclusive; note: nearly all actives have a fitted effect of over 30% in size). The method in brief: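 Steps: plate ER-beta-UAS-bla HEK293T cells, rest 6 hr; add compounds in DMSO; incubate 16 hr at 37C, 5% CO2; add FRET substrate 2 hr; add CellTiter-Glo, wait 30 min at room temperature; read luminescence.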

A short description of assay [7]: qHTS assay to identify small molecule antagonists of the estrogen receptor beta (ER-beta) signaling pathway - cell viability counter screen (AID 1259382; active = well fitted curve in the direction sought with a large enough effect in the repeat runs; an effect the other way counts as inactive or inconclusive; note: series mostly up to about 92 µM; nearly all actives have a fitted effect of over 55% in size). In outline: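 Viability is scored by CellTiter-Glo luminescence (30 min, room temperature) in ER-beta-UAS-bla HEK293T wells already read for reporter fluorescence. Compound exposure lasts 16 hr at 37C alongside 1nM 17-beta-estradiol in charcoal-stripped serum medium.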

Assay [8] deals with Estrogen receptor (Homo sapiens) (UniProt P03372). Briefly: qHTS assay to identify small molecule agonists of the estrogen receptor alpha (ER-alpha) signaling pathway in the presence of an antagonist (AID 1259383). Note: top concentration of the series differs between compounds; nearly all actives have a fitted effect of over 15% in size. In outline:
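Readout was ERE-driven luciferase luminescence in VM7Luc4E2 cells, which express full-length ER-alpha endogenously. Compounds were tested at 15 concentrations for 22hr alongside 10.0nM ICI-182,780 (final concentration).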

Assay [9] can be described thus: qHTS assay to identify small molecule agonists or antagonists of the thyroid stimulating hormone receptor (TSHR) signaling pathway - wild type cell line counter screen (AID 1259384). The method in brief: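 Wild-type Hek293 cells, 800/well, 18 h at 37C, then compound with Ro20-1724 for 30 min RT. cAMP by HTRF (cAMP-d2/anti-cAMP cryptate), 1 h RT, fluorescence read. 15 concentrations, triplicates.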

The target in assay [10] is Androgen receptor (Homo sapiens) (UniProt P10275). The assay is described as follows: qHTS assay to identify small molecule agonists of the androgen receptor (AR) signaling pathway in the presence of an antagonist (AID 1259381). Note: nearly all actives have a fitted effect of over 15% in size. Note: potency is the fitted concentration of half-maximal effect. The method in brief: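 Reporter-gene luminescence from MDA-kb2 cells exposed 16hr at 37C (0% CO2) to 15-point compound titrations with 3.0uM final nilutamide as AR antagonist.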
Sequence of Androgen receptor (Homo sapiens) (P10275 whole entry, looked up): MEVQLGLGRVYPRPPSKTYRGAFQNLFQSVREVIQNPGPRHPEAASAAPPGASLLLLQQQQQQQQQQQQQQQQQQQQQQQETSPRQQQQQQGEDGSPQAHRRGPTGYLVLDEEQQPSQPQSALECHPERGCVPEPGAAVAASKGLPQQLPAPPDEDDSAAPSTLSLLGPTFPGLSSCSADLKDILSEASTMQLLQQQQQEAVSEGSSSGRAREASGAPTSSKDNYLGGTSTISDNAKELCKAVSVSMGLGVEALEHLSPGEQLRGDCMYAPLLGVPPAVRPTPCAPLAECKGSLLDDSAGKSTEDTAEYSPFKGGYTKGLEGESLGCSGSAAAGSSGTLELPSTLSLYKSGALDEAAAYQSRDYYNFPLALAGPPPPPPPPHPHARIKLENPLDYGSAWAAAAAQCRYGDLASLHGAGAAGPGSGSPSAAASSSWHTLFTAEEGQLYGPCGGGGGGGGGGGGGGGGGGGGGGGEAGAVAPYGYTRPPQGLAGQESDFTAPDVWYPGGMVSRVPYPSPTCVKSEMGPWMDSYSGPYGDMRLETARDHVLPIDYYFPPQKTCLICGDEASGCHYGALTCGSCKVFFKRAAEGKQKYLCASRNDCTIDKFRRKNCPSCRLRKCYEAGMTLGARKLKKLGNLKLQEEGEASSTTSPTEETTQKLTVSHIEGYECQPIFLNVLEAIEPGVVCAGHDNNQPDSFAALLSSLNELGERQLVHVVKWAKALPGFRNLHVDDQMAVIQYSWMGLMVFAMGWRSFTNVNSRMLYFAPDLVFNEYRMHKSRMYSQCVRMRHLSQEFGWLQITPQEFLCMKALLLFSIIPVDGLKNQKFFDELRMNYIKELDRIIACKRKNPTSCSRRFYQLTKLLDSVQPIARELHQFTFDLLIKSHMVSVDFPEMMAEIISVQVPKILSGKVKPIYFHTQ

Sequence of Estrogen receptor (Homo sapiens) (P03372 whole entry, looked up): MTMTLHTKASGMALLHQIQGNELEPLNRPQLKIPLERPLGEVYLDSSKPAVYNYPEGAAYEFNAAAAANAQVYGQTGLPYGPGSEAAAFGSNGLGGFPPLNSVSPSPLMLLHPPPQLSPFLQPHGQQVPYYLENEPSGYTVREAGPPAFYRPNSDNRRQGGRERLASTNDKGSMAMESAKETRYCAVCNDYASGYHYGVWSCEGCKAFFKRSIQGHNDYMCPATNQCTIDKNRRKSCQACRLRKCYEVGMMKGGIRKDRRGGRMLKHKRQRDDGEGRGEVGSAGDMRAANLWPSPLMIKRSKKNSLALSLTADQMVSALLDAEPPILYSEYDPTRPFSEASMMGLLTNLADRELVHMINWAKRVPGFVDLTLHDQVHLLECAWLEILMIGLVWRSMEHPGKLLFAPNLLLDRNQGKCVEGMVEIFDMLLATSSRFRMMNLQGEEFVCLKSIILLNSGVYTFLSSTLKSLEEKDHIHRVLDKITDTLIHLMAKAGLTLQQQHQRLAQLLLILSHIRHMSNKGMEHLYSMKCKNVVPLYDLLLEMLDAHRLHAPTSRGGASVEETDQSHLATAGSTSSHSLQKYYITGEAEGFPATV

In the case of `NC(=O)Nc1ccccc1`, the compound was called inactive in assay [1], in assay [3], in assay [4] and in assay [9]. The Potency entry in assay [2], in assay [5], in assay [6], in [7] and in assay [8] was “inactive” throughout.

On to `NC(=O)c1ccc(N)cc1`, for which the call in [1], in [3], in assay [4] and in [9] was inactive. In addition, the Potency entry in assay [2], in assay [5], in assay [6], in [7] and in [8] was “inactive” throughout.

In the case of `c1ccc([C@H]2CN3CCSC3=N2)cc1`, the compound was classed as inactive in [1], in [3], in assay [4] and in [9]. The Potency result in assay [2], in assay [5], in [6], in assay [7] and in assay [8] was “inactive” throughout.

As for `O=C1CC2CC1C1CCCC21` (stereo not drawn), the compound was called inactive in assay [1], in [3], in assay [4] and in [9]. Besides, the Potency entry in [2], in assay [5], in assay [6], in assay [7] and in assay [8] was “inactive” each time. The Potency in [10] was 27.3 µM (active).

Regarding `C=C1CC[C@H]2C[C@@H]1C2(C)C`, the call in [1], in [3], in assay [4] and in [9] was inactive. For the same compound, the Potency entry in assay [2], in assay [5], in assay [6], in [7] and in [8] was “inactive” throughout.

With `COc1cc(C(=O)N2CCCCCCC2)cc(OC)c1OC`, the outcome in assay [1], in [3], in assay [4] and in assay [9] was inactive. Besides, the Potency result in assay [2], in assay [5], in assay [6], in [7] and in assay [8] was “inactive” throughout.

`COC(=O)C1=C(C)NC(C)=C(C(=O)OC)C1c1ccccc1[N+](=O)[O-]`: the call in assay [1], in [3], in assay [4] and in assay [9] was inactive. Moreover, the Potency in assay [2] is 6.12 µM (active) and 6.68 µM (active). In addition, the Potency result in assay [5], in assay [6], in assay [7] and in [8] was “inactive” throughout.

On to `CCn1nc(C(=O)O)c(=O)c2cc3c(cc21)OCO3`, for which the call in assay [1], in assay [3], in assay [4] and in [9] was inactive. The Potency result in assay [2], in assay [5], in [6], in assay [10] and in assay [8] was “inactive” throughout.

In the case of `C1CN(CCOCCN2CCOCC2)CCO1`, the compound was classed as inactive in assay [1], in [3], in assay [4] and in assay [9]. Besides, the Potency result in assay [2], in [5], in assay [6], in assay [7] and in [8] was “inactive” throughout.

`COC(=O)CC(C)=O`: the call in assay [1], in assay [3], in [4] and in assay [9] was inactive. Besides, the Potency entry in assay [2], in [5] and in [6] was “inactive” each time.

As to `CCN(CC)CCNC(=O)c1cc(S(C)(=O)=O)ccc1OC`, the compound was called inactive in assay [1], in assay [3], in assay [4] and in [9]. In addition, the Potency result in assay [2], in assay [5], in assay [7] and in [8] was “inactive” in each case.

As to `COc1nc(N)nc2c1ncn2[C@@H]1O[C@H](CO)[C@@H](O)[C@@H]1O`, the outcome in [1], in assay [3], in assay [4] and in assay [9] was inactive. In addition, the Potency result in assay [2], in [5], in [6] and in [7] was “inactive” each time.

For `O=c1n(CCO)c(=O)n(CCO)c(=O)n1CCO`, the call in [1], in assay [3], in assay [4] and in assay [9] was inactive. In [2], the Potency result was “inactive and 27.3 µM (active)”. The Potency result in [5], in [6] and in assay [8] was “inactive” in each case.

For `NCCc1cnc[nH]1`, the compound was classed as inactive in assay [1], in assay [3], in [4] and in [9]. For the same compound, the Potency entry in assay [2] and in assay [5] was “inactive” in each case.

As for `C=CCCCCCCCCC=O`, the compound was called inactive in assay [1], in assay [3], in assay [4] and in [9]. Also, the Potency result in assay [2], in assay [5], in [7] and in [8] was “inactive” in each case.

As to `Cc1cc2c(cc1S(N)(=O)=O)S(=O)(=O)CCC2`, the result in [1], in [3], in assay [4] and in assay [9] was inactive. The Potency result in assay [2], in assay [5], in assay [7] and in assay [8] was “inactive” in each case.

With `C=CCOCC(CC)(CO)COCC=C`, the call in assay [1], in assay [3], in [4] and in [9] was inactive. Further, the Potency entry in assay [2], in [5] and in [6] was “inactive” throughout.

Take `ClC(Cl)(Br)Br`: the compound was classed as inactive in assay [1], in assay [3] and in assay [9]. In addition, the Potency result in [2], in [5], in [6], in assay [10], in assay [7] and in assay [8] was “inactive” each time.

Regarding `O=C(O)COc1nn(Cc2ccccc2)c2ccccc12`, the result in assay [1], in [3] and in assay [9] was inactive. Moreover, the Potency result in assay [2], in assay [5], in [6], in assay [7] and in assay [8] was “inactive” each time. The Potency in assay [10] is 33.5 µM (active).

Regarding `NS(=O)(=O)c1ccc(C(=O)O)cc1`, the compound was called inactive in assay [1], in [3] and in assay [9]. Besides, the Potency result in assay [2], in assay [5], in assay [6], in assay [10], in assay [7] and in [8] was “inactive” in each case.

Turning to `CN1CCC(=C2c3ccccc3CC(=O)c3sccc32)CC1`, the result in assay [1], in [3], in assay [4] and in assay [9] was inactive. Further, the Potency result in assay [2], in assay [5] and in assay [8] was “inactive” in each case.

On to `COCCc1ccc(OCC(O)CNC(C)C)cc1` (stereo not drawn), for which the compound was classed as inactive in assay [1], in assay [3], in [4] and in assay [9]. Further, the Potency entry in assay [2], in [5], in assay [6] and in assay [7] was “inactive” each time.

As to `CCN(Cc1ccncc1)C(=O)C(CO)c1ccccc1` (stereo not drawn), the call in assay [1], in assay [3], in assay [4] and in assay [9] was inactive. For the same compound, the Potency result in assay [2], in assay [5] and in assay [7] was “inactive” in each case.

As to `CC/C=C\CC/C=C/C(OCC)OCC`, the outcome in assay [1], in assay [3], in assay [4] and in [9] was inactive. Besides, in [2], the Potency is 27.3 µM (active). The Potency entry in assay [5], in assay [6] and in assay [7] was “inactive” throughout.

Take `CCN1CCC[C@H]1CNC(=O)c1cc(S(N)(=O)=O)ccc1OC`: the outcome in assay [1], in assay [3], in [4] and in [9] was inactive. Also, the Potency entry in [2], in [5], in [6] and in assay [7] was “inactive” each time.

Turning to `O=[N+]([O-])c1ccc(F)cc1F`, the compound was classed as inactive in assay [1], in assay [3] and in [4]. Also, the Potency entry in assay [2], in [5] and in [8] was “inactive” in each case.

For `Nc1c[n+](N2CCOCC2)no1`, the result in assay [1], in [3], in [4] and in assay [9] was inactive. In addition, the Potency result in assay [2], in [5] and in assay [8] was “inactive” each time.

As to `O=C[C@H](O)[C@@H](O)[C@H](O)[C@H](O)CO`, the compound was classed as inactive in assay [1], in [3], in assay [4] and in [9]. Moreover, the Potency entry in assay [2], in assay [5], in assay [7] and in [8] was “inactive” in each case.
